Screening results deposited in PubChem BioAssay by National Center for Advancing Translational Sciences (NCATS).
A selection: hits, their analogues and other compounds. The true share with any hit is near 1.2%.
gsp antag – qHTS for Antagonists of gsp, the Etiologic Mutation Responsible for Fibrous Dysplasia/McCune-Albright Syndrome: qHTS. gsp-mutant cells, cAMP HTRF, 30 min. hit rate 0.4% among 340,000. Potency, µM (top dose mostly 76.9 µM), without a hit: top-dose activity change, negative = inhibition, most hits filed as inhibitors. AID 624288, 2012; calls by dose curve; cell line not stated here;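 also: intracellular cAMP measured with PDE inhibitor Ro 20-1724 present during compound exposure; potency is read from the fitted curve at half-maximal effect; % is scaled to controls: 0 for no effect and ±100 for the full control effect; nearly all actives have a fitted effect of over 65% in size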
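Cells, 2000/well, grown 16–24 h in DMEM 10% FBS with 0.5 mg/ml G418, then compounds plus […] (300 uM addition stock), 30 min at 37C. cAMP read by HTRF (cAMP-d2 and anti-cAMP antibody-K in lysis buffer) after 30 min RT.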
MmCpn inh – Inhibitors of TCP-1 ring complex (TRiC) of Methanococcus maripaludis (MmCpn): qHTS; purified Mm-Cpn ATPase, ADP Transcreener TR-FRET; Potency, µM (series often up to 76.9 µM), inactives show top-dose activity, negative = inhibition, actives largely listed as inhibitors; hit rate 0.031% among 330,000; active = well fitted inhibition curve with a large enough effect; inconclusive = small, poorly fitted or top-dose-only effect; also: potency is read from the fitted curve at half-maximal effect; % is scaled to controls: 0 for no effect and ±100 for the full control effect; nearly all actives have a fitted effect of over 80% in size
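25 nM Mm-CPN + cpd, 10 min 37°C; + 10 uM ATP, 30 min 37°C; buffer 30 mM Tris pH 7.4, 100 mM KCl, 5 mM MgCl2, 1 mM DTT; Transcreener ADP HTRF detection 30 min RT.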
gsp ag – qHTS for Agonist of gsp, the Etiologic Mutation Responsible for Fibrous Dysplasia/McCune-Albright Syndrome: qHTS; gsp mutant cells, cAMP HTRF, 30 min; Potency, µM (top dose mostly 76.9 µM), for the others: at the highest dose activation (cAMP increase), usual class: activators; hit rate 0.13% among 340,000; active = well fitted activation curve with a large enough effect; inconclusive = small, poorly fitted or top-dose-only effect, or another doubt; inactive = no such curve, though single readings can be large or run the other way; cell line not stated here;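 also: phosphodiesterase inhibitor Ro 20-1724 added with compounds to block cAMP breakdown; potency is read from the fitted curve at half-maximal effect; nearly all actives have a fitted effect of over 60% in size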
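Cells stably selected in G418 were plated at 2000/well, grown 16-24 hr, then given compounds in DMSO with the PDE inhibitor […] (300 uM solution added) for 30 min at 37C; cAMP was read by HTRF.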
CCT modulator – High-Throughput Screening for Modulators of Cytosolic Chaperonin Activity | activity change, % (concentration not given with the values), hits read low | hit rate 0.3% among 360,000 | purified chaperonin ATPase assay, HTRF ADP detection, 30 min | AID 651819, 2012; in the data active = activity change below about -30%; also: % is scaled to controls: 0 for no effect and ±100 for the full control effect
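TRiC at 40 or 20 nM final (batch-dependent) in 30 mM Tris pH 7.4, 100 mM KCl, 5 mM MgCl2, 1 mM DTT, with compound at single 76 uM and 10 uM ATP, 30 min at 37 deg C. ADP detected by HTRF Transcreener, 665/615 ratio.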
uPA surface inh – qHTS for Inhibitors of Cell Surface uPA Generation; hit rate 0.31% among 330,000; cell surface uPA generation assay, qHTS; AID 540303, 2011; Potency, µM (doses to about 38.3 µM), inactives show at the highest dose activity change, negative = inhibition, actives largely listed as inhibitors; active = well fitted inhibition curve with a large enough effect; inconclusive = small, poorly fitted or top-dose-only effect; inactive = no such curve, though single readings can be large or run the other way; tested in mouse RAW 264.7 cells; also: potency is read from the fitted curve at half-maximal effect; % is scaled to controls: 0 for no effect and ±100 for the full control effect; nearly all actives have a fitted effect of over 55% in size
TSHR antag – Antagonists of the Thyroid Stimulating Hormone Receptor: HTS campaign; TSHR-expressing cells, TSH-stimulated cAMP HTRF, 2 h; hits give low values; Thyrotropin receptor (Homo sapiens), P16473; activity change, negative = inhibition, % at 11.5 µM; hit rate 0.2% among 330,000;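 active = activity change below a set negative limit, meaning inhibition stronger than a set level, cut at about -70% in these data; inconclusive = activity change between two set negative limits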; also: % is scaled to controls: 0 for no effect and ±100 for the full control effect
Target sequence (P16473 whole entry, looked up): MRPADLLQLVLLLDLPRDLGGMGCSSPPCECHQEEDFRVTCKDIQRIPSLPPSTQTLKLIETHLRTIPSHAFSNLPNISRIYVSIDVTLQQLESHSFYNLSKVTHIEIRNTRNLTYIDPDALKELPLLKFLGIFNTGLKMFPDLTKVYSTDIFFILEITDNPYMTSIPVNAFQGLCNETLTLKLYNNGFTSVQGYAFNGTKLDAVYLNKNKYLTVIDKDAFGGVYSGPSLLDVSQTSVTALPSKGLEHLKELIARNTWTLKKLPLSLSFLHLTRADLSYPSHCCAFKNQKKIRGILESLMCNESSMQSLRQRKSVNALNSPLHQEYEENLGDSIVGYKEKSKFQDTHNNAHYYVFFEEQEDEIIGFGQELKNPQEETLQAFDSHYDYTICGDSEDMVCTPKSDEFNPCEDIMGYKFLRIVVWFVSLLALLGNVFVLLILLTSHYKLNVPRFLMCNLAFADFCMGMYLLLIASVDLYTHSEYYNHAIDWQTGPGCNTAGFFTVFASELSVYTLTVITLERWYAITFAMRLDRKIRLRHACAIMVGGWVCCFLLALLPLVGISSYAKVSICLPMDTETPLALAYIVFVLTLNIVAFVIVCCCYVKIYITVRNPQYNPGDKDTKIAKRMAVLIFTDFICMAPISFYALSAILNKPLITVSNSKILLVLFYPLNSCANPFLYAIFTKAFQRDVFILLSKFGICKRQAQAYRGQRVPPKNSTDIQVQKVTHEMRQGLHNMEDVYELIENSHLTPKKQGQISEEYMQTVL
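Competitive HTRF cAMP read-out (cryptate anti-cAMP antibody, cAMP-d2; 30 min, room temperature) in freshly harvested TSHR cells. Compounds added before TSH at EC80 (4nM final), followed by 2 hours' incubation at 37 deg C.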
Numbers without * were called inactive; ? = inconclusive; . = no result shown; [ ] = remark or other dose.

SMILES | gsp antag | MmCpn inh | gsp ag | CCT modulator | uPA surface inh | TSHR antag
COc1ccccc1/C=C/C(=O)c1c2c(c(C)[nH]c1=O)CCCC2 | 50.1µM* | 0.3% | 24.7% | -0.9 | ? | -19.0
CCOCCCNC(=O)c1cn(CC)c2ccc(S(=O)(=O)N3CCCC3)cc2c1=O | 0.1% | 1.5% | -10.5% | -51.8* | 1.7% | -7.5
CCOC(=O)N1CCN(C(=O)c2cc(COc3ccc(OC)cc3Cl)on2)CC1 | 35.5µM* | -0.3% | -2.4% | -0.9 | -11.5% | -39.0
O=C(Nc1ccc2c(c1)OCCO2)c1cccc(Br)c1 | -16.2% | 1.0% | -29.6% | -0.3 | -6.4% | -1.0
Cc1cc(C)nc(N/N=C/C2=C(N3CCOCC3)C(=C/c3ccccc3)/CC2)n1 | 28.2µM* | -1.5% | 7.3% | 0.3 | -4.5% | 47.5
CC1Sc2ccc(C(=O)N3CCCC(C(F)(F)F)C3)cc2NC1=O (centres undefined) | -5.1% | -1.2% | 21.3%[15.4 µM] | 1.0 | -4.3% | -8.2
Cc1ccccc1C(=O)NN1CC(C(=O)OCc2ccc(Cl)c(Cl)c2)CC1=O (centres undefined) | 31.6µM* | 2.4% | 6.1% | 1.8 | -1.0% | -3.7
O=C(CSc1c2c(nc3ccc(Cl)cc13)CCCC2)NCCCN1CCOCC1 | -1.7% | -9.7% | 2.2% | -2.7 | 8.91µM* | 6.0
C/C=C\C=C\C(=O)N1CC2(CC(c3cccc(NC(=O)COc4ccc(Cl)cc4)c3)=NO2)C[C@H]1C(N)=O (some centres undefined) | -0.4% | -0.5% | -3.9% | 1.3 | ? | 0.7
O=C(Nc1ccc(Br)c2ccccc12)c1ccc2ccccc2c1O | ? | ? | ? | -3.3 | ? | ?
COc1cc2c(-c3ccc4[nH]ccc4c3)c(-c3ccc(C#N)cc3)oc(=O)c2cc1OC | ? | 2.8% | ? | -1.3 | 2.51µM* | -22.5
CC1(C)CC(=O)C2=C(C1)OC(N)=C(C#N)C2c1cccs1 (centres undefined) | -12.7% | 0.4% | ? | 2.0 | -1.9% | 18.6
COc1ccc(CN(C)C(=O)CNC(=O)c2ccc3ccccc3c2)c(OC)c1 | 3.0% | 5.0% | -8.2%[15.4 µM] | 0.4 | 1.6% | -1.9
Cc1cc(C)cc(C(=O)NCCn2cc(SCC(=O)N3CCOCC3)c3ccccc32)c1 | -9.4% | 1.5% | -41.3% | -31.6* | 0.0% | -4.8
CCOCCCNC(=O)c1cn(CC)c2ccc(S(=O)(=O)N3CCC(C)CC3)cc2c1=O | -14.1% | 0.7% | 16.8% | -2.8 | 5.1% | -11.5
CCOC(=O)C1C(=O)CC(C)(O)C(C(=O)OCC)C1c1ccccc1 (centres undefined) | -1.5% | 1.0% | -27.6% | -0.9 | 6.1% | -10.6
CC(C)CC(=O)N1CCN(Cc2ccc(Cl)cc2)CC1 | 8.6% | 0.3% | 2.2%[15.4 µM] | 3.7 | -1.4% | 18.2
O=C(N/N=C/C(Cl)=C/c1ccccc1)c1ccc2c(c1)OCO2 | -17.9% | 0.1% | -9.0% | -0.2 | 6.31µM* | -12.6
O=C1C=CC(=O)N1Cc1ccncc1 | 1.5% | . | 6.9% | 1.6 | 0.0% | .
c1ccc2c(c1)oc1c(NCCCn3ccnc3)ncnc12 | 4.8% | -0.1% | 13.3% | -3.3 | 8.8% | 0.5
Cc1ccccc1OCC(=O)NNC(=O)C1CCN(c2ncnc3sc(C)c(C)c23)CC1 | 35.5µM* | -4.3% | 0.0% | -2.1 | -8.3% | -26.4
N=c1ccn(Cc2cccc(F)c2)cc1 | -5.1% | 0.1% | 15.3%[15.4 µM] | -0.3 | -14.8% | -26.9
O=C(NNc1ccc([N+](=O)[O-])cc1[N+](=O)[O-])c1ccco1 | 35.5µM* | ? | 0.9% | -1.5 | -5.1% | -11.2
